Only some compounds are listed: those with a hit (about 1.4% of all), similar ones and a draw of the others.
VHR inh abs: inhibitors of human VHR1 phosphatase (DUSP3); AID 1654; hit rate 0.52% among 290,000; inhibition, % at 13.3 µM; recombinant VHR phosphatase, pNPP absorbance; in the data active = inhibition above about 50%
Target sequence (P51452 whole entry, looked up): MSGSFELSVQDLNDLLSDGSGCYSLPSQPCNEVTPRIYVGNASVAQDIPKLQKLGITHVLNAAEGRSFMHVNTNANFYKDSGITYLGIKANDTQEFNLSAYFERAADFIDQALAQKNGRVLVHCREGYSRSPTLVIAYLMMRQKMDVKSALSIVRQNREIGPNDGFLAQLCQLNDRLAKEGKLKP
Sa RN4220 lethal: S. aureus RN4220 growth inhibition | OD600, 16 h | inhibition, % (concentration not given with the values) | hit rate 0.33% among 330,000 | AID 1259311; in the data active = inhibition above about 85%;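 note: plate controls were untreated cells for no effect and reference antibiotic for full effect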
3CLpro inhibitor: SARS-CoV 3CLpro protease inhibition. AID 1706. hit rate 0.14% among 290,000. P0C6X7. inhibition, % at 6 µM. recombinant SARS-CoV 3CLpro, quenched FRET peptide cleavage; in the data active = inhibition above about 12%
ugtP null kill: growth inhibition of S. aureus ugtP deletion strain. hit rate 0.54% among 330,000. AID 1259309. growth inhibition, % (concentration not given with the values). S. aureus RN4220 ugtP deletion, OD600 growth, 16 h; in the data active = growth inhibition above about 68%;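 note: plate controls were untreated wells for no effect and antibiotic for full effect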
BJeLR lethal: BJeLR cell viability loss; BJeLR (HRASV12) viability, CellTiter-Glo ATP luminescence, 48 h; inhibition, % (concentration not given with the values); hit rate 0.17% among 300,000; in the data active = inhibition above about 50%
PrPC surface inh: inhibitors of human cell surface prion protein PrPC; TR-FRET read-out; inhibition, % at 13.8 µM; AID 720596; hit rate 0.43% among 370,000; P04156; in the data active = inhibition above about 24%; note: 0% = median of the test wells and 100% = reference compound wells
Numbers without * were called inactive; x = no result shown.

SMILES	VHR inh abs	Sa RN4220 lethal	3CLpro inhibitor	ugtP null kill	BJeLR lethal	PrPC surface inh
O=C(O)C=Cc1ccc(S(=O)(=O)NCc2ccco2)cc1	x	3	x	5	x	x
COc1ccccc1/C=C1\SC(=S)N(NS(=O)(=O)c2ccccc2)C1=O	x	88*	0	70	1	2
Cc1ccc(NC(=S)N/N=C/c2c(Cl)cccc2Cl)c(C)c1	17	x	4	x	53*	17
CC(=O)c1cccc(OCc2cc(C(=O)N(C)Cc3cnccn3)no2)c1	50*	3	-4	-1	1	0
COc1ccc(CNCc2cc3c(cc2[N+](=O)[O-])OCO3)cc1	53*	4	-7	12	-4	-21
CCN1CCN(Cc2ccc(NC(=O)c3ccc(C)c(NC(=O)C(=O)c4c[nH]c5ccccc45)c3)cc2C(F)(F)F)CC1	17	101*	-10	100*	26	-8
CN1CCC(=O)N([C@H](CC#N)c2ccccc2)CC1	52*	x	-2	x	1	-2
CCN1/C(=C/C=C/c2sc3ccccc3[n+]2CC)Sc2ccccc21	x	x	x	x	69*	x
CCN1C(C#N)=C(C#N)N=C(C)CC1(C)C	53*	0	-2	2	-8	-5
O=C1NC(Cc2ccccc2)C(=O)N2C1C[C@@]1(Br)c3ccccc3N(S(=O)(=O)c3ccccc3)C21 (some centres undefined)	x	19	x	11	x	x
CN1CCN(c2ccc([N+](=O)[O-])c3no[n+]([O-])c23)CC1	-8	56	-38	98*	71*	3
CCCCCN=C(N)N/N=C/c1c[nH]c2ccc(OC)cc12	x	x	x	x	70*	7
C=C1C(=O)O[C@H]2[C@H]1[C@H](OC(=O)CC(=O)O[C@@H]1C[C@@H](C)[C@@H]3C=CC(=O)[C@@]3(C)[C@H]3OC(=O)C(=C)[C@H]13)C[C@@H](C)[C@H]1C=CC(=O)[C@]12C	4	x	x	x	0	16
CCOC(=O)C(CC)n1cnc2c(nnn2-c2cccc(OC)c2)c1=O (centres undefined)	53*	-1	-9	-3	0	-1
CCOC(=O)C1C2COc3ccc(Br)cc3C2N2C(=O)N(c3cccc(C)c3)C(=O)[C@]12C (some centres undefined)	x	3	x	6	x	x
COc1ccc(-c2cc(-c3ccccc3)nc(Cl)n2)cc1OC	51*	11	3	-2	-4	2
CC(NC(=O)c1nc[nH]c1C(=O)NC(Cc1ccccc1)C(=O)OCc1ccccc1)c1ccccc1 (centres undefined)	x	0	x	-8	x	x
COc1ccc(-c2nc(CS(=O)(=O)CC(=O)NCCCN3CCN(C)CC3)c(C)o2)cc1	57*	-1	-6	0	7	2
COc1ccc(C(=O)C=CNc2c(C)n(C)n(-c3ccccc3)c2=O)cc1OC	x	4	x	-1	x	x
CC(C)(Sc1ccc(CCN(CCCCC2CCCCC2)C(=O)NC2CCCCC2)cc1)C(=O)O	x	66	x	86*	x	6
COc1ccccc1N(CC(=O)N1CCCC1)S(=O)(=O)c1ccc(C)cc1	2	x	0	x	-7	-3
COc1cc(/C=C(/C#N)c2nc(-c3cc4ccccc4oc3=O)cs2)cc([N+](=O)[O-])c1O	101*	x	3	x	x	5
C(=Cc1ccccc1)C=NNc1nc(N2CCCCC2)nc(N2CCCCC2)n1	x	4	x	-8	x	x
O=C(Nc1ccc(Cl)c(Cl)c1)ON=Cc1ccncc1	x	100*	x	101*	x	x
CC1COC(=O)C(NC(=O)OCC2c3ccccc3-c3ccccc32)CC=CCC(CC(=O)N(CCO)Cc2ccccc2)C(=O)N1 (centres undefined)	x	0	x	-12	x	x
SMILES	VHR inh abs	Sa RN4220 lethal	3CLpro inhibitor	ugtP null kill	BJeLR lethal	PrPC surface inh
O=C(NC(=S)Nc1ccc(S(=O)(=O)Nc2nccs2)cc1)c1ccccc1	-4	14	-4	91*	-1	7
CN(C)c1ccc(-c2c(-c3ccc4c(c3)OCO4)noc2-c2ccsc2)cn1	17	-6	-7	22	6	x
CCCCN1C(=N)N([C@@H](CN2CCC[C@H]2CN2C(N)=NC[C@@H]2Cc2ccccc2)C(C)C)C[C@H]1Cc1ccccc1	x	x	x	x	x	0
COC(=O)CN1C(=O)C2C(C3CC3)N3C(=O)CN(Cc4ccc(-c5ccccc5)cc4)C(=O)[C@@]3(Cc3ccccc3)C2C1=O (some centres undefined)	x	8	x	1	x	x
COc1ccc(CC(NC(C)=O)C(=O)NC2CCN(C(=O)c3cccc(Cl)c3)CC2)cc1OC (centres undefined)	53*	3	1	3	-11	6
CCC1CCCCN1CCCNC(=O)c1cn(CC)c2ccc(S(=O)(=O)N(C)C3CCCCC3)cc2c1=O (centres undefined)	51*	-1	-2	-5	14	-16
